Bioassay records deposited in PubChem by Broad Institute.
Wnt act: Wnt/beta-catenin pathway activation | 300,000 compounds, 1.2% hits | Wnt/beta-catenin reporter cell assay, activator, plate reader | activation, % at 9.35 µM; in the data active means activation above about 30%, passing the limit was not always enough; inconclusive means no clear call, values can overlap the other calls;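 further: 0% = neutral control wells and 100% = positive control wells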
esBAF inh: inhibitors of esBAF chromatin remodeling in mouse ES cells. Bmi1-luciferase knock-in reporter, 24 h; 100% = twice the neutral-well signal. reporter increase, % at 12.5 µM. 350,000 compounds, 2% hits. AID 602393; in the data active means activation above about 40%; inconclusive means no clear call, values can overlap the other calls;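 further: 0% = median of the plate's neutral control wells and 100% = double that signal; a rise in the Bmi1 reporter signal indicates esBAF inhibition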
MITF TRPM1 HTS: increases MITF-driven TRPM1 promoter luciferase signal. SK-MEL-5 TRPM1-promoter luciferase, 24 h; % of positive control, neutral wells = 0. activation, % at 12.5 µM. 300,000 compounds, 0.75% hits. AID 588334;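 active means mean activation of at least 80% with every replicate also reaching 80%; inconclusive means mean reaches 80% but some replicate falls short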;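 further: 0% = neutral control wells and 100% = parthenolide positive control wells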
C2C12 statin: protects C2C12 myotubes from simvastatin toxicity. AID 602340. rescue of ATP level, % at 7.49 µM. 330,000 compounds, 0.78% hits. ATP luminescence, 48 h; scaled: DMSO 0, geranylgeraniol control 100;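 active means mean ATP rescue above about 67%, or every replicate alone reaching that limit, limit read from the data, passing the limit was not always enough; inconclusive means no clear call, values can overlap the other calls; inactive means mean under the limit and some replicate under it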;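 further: myotubes were challenged with 10 µM simvastatin during compound exposure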
The depositor's hits bear a star; ? = inconclusive; . = no result given. An excerpt weighted towards active compounds, which were near 3% of everything screened.

SMILES	Wnt act	esBAF inh	MITF TRPM1 HTS	C2C12 statin
Cc1ccc(N2CCN(C(=O)c3ccccc3Br)CC2)c(C)c1	-4	-3	0	81*
COc1ccc(OCC(=O)Nc2nnc(S(=O)(=O)N3CCCCCC3)s2)cc1	-2	-5	2	113*
O=C(O)c1ccc(Nc2nc(-c3cccnc3)cs2)cc1	26	?	17	8
Cc1cc(N(CCO)CCO)ccc1N=Nc1cc(F)ccc1F	-2	59*	69	-11
CCCCn1c(SCC(=O)Nc2cc(C)[nH]n2)nc2ccsc2c1=O	-3	-8	-6	16
COc1ccc(-c2sc3ccc(N4CCOCC4)cc3c2-c2ccc(O)cc2)cc1	-1	7	-9	-32
O=C(c1cc(COc2ccc(F)cc2Cl)on1)N1CC2C[C@@H]3CC1C[C@H](C2)C3	15	59*	38	-13
COc1ccc(-c2cc3nc(CCl)[nH]c(=O)c3s2)cc1	8	-68	-11	-5
COc1cccc(C=Cc2nccc3ccccc23)c1OC	59*	25	.	-26
OCc1c(OCc2cccc(F)c2)ccc2ccccc12	7	63*	32	5
CC(C)c1ccc(/C=N/NC(=O)c2cccc(Cl)c2)cc1	28	.	60	.
COc1cccc(C(=O)/C=C2\Sc3ccccc3N2C)c1	17	45*	50	-5
CCOc1ccc(CN(C(=O)c2ccccn2)c2ccc(OC)c(Cl)c2)cc1	3	46*	21	19
COc1ccc(S(=O)(=O)N(C)C[C@H]2Oc3c(NC(=O)c4nc5ccccc5s4)cccc3C(=O)N([C@H](C)CO)C[C@H]2C)cc1	.	6	.	.
O=C(N/N=C/c1ccc2c(c1)OCO2)c1ccc(Br)o1	43*	.	87*	.
C[C@H](CO)N1C[C@H](C)[C@H](CN(C)C)Oc2c(NS(=O)(=O)c3cccs3)cccc2C1=O	.	-2	.	6
Cc1ccccc1NC(=S)c1ccc2ccccc2n1	26	70*	29	-4
COc1cc2ccccc2cc1C(=O)Nc1cc(C)ccn1	26	55*	31	-16
C[C@@H]1CN([C@H](C)CO)C(=O)Cc2cc(N(C)C)ccc2O[C@H]1CN(C)C(=O)Nc1cccc2ccccc12	.	-2	.	12
CC(NCc1ccc2c(c1)OCO2)C(=O)NC1CCCc2ccccc21 (stereo unspecified)	.	0	3	99*
COc1ccccc1C#Cc1ccc([C@@H]2[C@@H](C#N)N(C(=O)C3CCC3)[C@H]2CO)cc1	.	12	.	21
O=C(Nc1ccc(Nc2ccccc2)cc1)c1ccc(Cl)cc1	0	3	24	-27
CC(=O)Nc1ccc(NC(=S)NC(=O)C2CC2)cc1	3	6	-7	-5
COCCCN1C(=O)c2ccc(C(=O)O)cc2C1=O	.	6	4	100*
O=C(/C=C/c1ccccc1)Nc1cccnc1	39*	31	.	-8
SMILES	Wnt act	esBAF inh	MITF TRPM1 HTS	C2C12 statin
COc1ccc(NC(=O)Nc2ccc3c(c2)CC(=O)N([C@@H](C)CO)C[C@@H](C)[C@H](CN(C)Cc2ccncc2)O3)cc1	.	0	.	-4
CC(C)NC(=O)Nc1cccc2c1O[C@H](CN(C)C(=O)Nc1ccc(F)cc1)[C@@H](C)CN([C@@H](C)CO)C2=O	.	3	.	-23
COc1ccccc1S(=O)(=O)N[C@@H]1C=C[C@H](CC(=O)NCc2cc(F)cc(F)c2)O[C@@H]1CO	.	-3	.	-3
Cc1ccc2nc(-c3ccc(NC(=S)NCCC(C)C)cc3)sc2c1	49*	33	30	3
Cc1ccc(NC(=O)c2cccc3ccccc23)cc1	-1	61*	.	-2
O=C(Nc1ccc(N2CCOCC2)c(F)c1)c1cccs1	?	23	110*	-19
COc1ccccc1OCC(=O)NC1CCCCCCC1	0	16	10	1
CO/N=C/c1ccc(Oc2ccc([N+](=O)[O-])cc2[N+](=O)[O-])c(OC)c1	-2	.	-6	.
Cc1ccsc1C(=O)OCC(=O)NC1CC1	1	8	5	3
Cc1c(C(=O)OCC(=O)N2C(C)CCCC2C)oc2ccccc12 (stereo unspecified)	19	76*	74	0
CC(=O)Nc1cccc(Nc2nc(-c3ccccc3F)nc3ccccc23)c1	-1	3	-5	106*
O=C(Nc1ccc2c(c1)[C@H]1C[C@@H](CC(=O)N3CCOCC3)O[C@@H](CO)[C@H]1O2)c1cccnc1	.	0	.	0
O=C(Nc1nnc(Cc2ccccc2)s1)Nc1ccccc1F	25	53*	56	-4
C[C@H](CO)N1C[C@H](C)[C@H](CN(C)C(=O)NC2CCCC2)Oc2ncc(C#CC3CCCCC3)cc2C1=O	.	-2	.	8
C[C@@H]1CN([C@H](C)CO)C(=O)c2cc(NC(=O)Cc3cn(C)c4ccccc34)ccc2O[C@@H]1CN(C)Cc1ccc(-c2ccccc2)cc1	.	-9	.	18
CC(C)NC(=O)N(C)C[C@@H]1Oc2ncc(C#CCC3CCCC3)cc2C(=O)N([C@H](C)CO)C[C@H]1C	.	0	.	10
Cc1cccc(C)c1NC(=O)/C(C#N)=C/c1ccc(-c2ccc(C(=O)O)cc2)o1	21	128*	.	-3
CO[C@@H]1CN(C)C(=O)c2cc(NS(=O)(=O)c3ccccc3)ccc2OC[C@H](C)NC[C@H]1C	.	-4	.	11
CCCn1c(C)cs/c1=N\C(=S)Nc1ccccc1	3	.	0	.
CC(=O)Nc1ccc(NC(=O)COc2ccc3c(c2)CCC3)cc1	0	.	5	.
Fc1ccccc1-c1cc2ncccc2cn1	34*	30	71	19
COc1cc2oc3ccccc3c(=O)c2cc1OC	.	6	46	1
CCOC(=O)c1sc(-c2ccccc2)cc1N	54*	67*	.	7
COc1cc(C)ccc1OCc1cc(C(=O)N(Cc2c(C)nn(C)c2C)C2CC2)no1	26	61*	46	-19
O=C(c1coc2ccc(O)cc12)C1CC1	.	20	12	-2
SMILES	Wnt act	esBAF inh	MITF TRPM1 HTS	C2C12 statin
Cn1nnc(-c2ccc(OCc3ccccc3F)cc2)n1	38*	3	60	-13
COc1cccc(C(=O)Nc2cccc3cccnc23)c1OC	.	43*	25	-7
CCOC(=O)c1cnc2c(-c3ccc(Cl)cc3)c(C)nn2c1N	.	4	19	87*
CO[C@H]1CN(C)C(=O)c2ccc(NC(C)=O)cc2OC[C@H](C)N(Cc2cncnc2)C[C@H]1C	.	2	.	2
O=C(CSc1nnc(-c2ccc(O)cc2)o1)Nc1ccccc1	34*	18	45	16
O=C(CSc1ccccc1)NCCc1ccccc1	6	52*	44	3
O=C(NC(=S)Nc1ccc(F)cc1)c1ccc2c(c1)OCCO2	?	.	61	.
CS(=O)(=O)N1CCc2cc(C(=O)Nc3ccc(Br)cc3)ccc21	-2	48*	19	-9
O=C(O)CCC(=O)Nc1nnc(C(F)(F)F)s1	-2	-5	-6	115*
Cc1ccc(-c2cnn(-c3ccccc3)c2N)cc1	43*	0	36	-37
Cc1ccc(NC(=O)c2cc3ccccc3o2)nc1	65*	.	28	.
